# Compound activity (PubChem BioAssay)
# Most compounds without a hit are left out; they make up all but 2.6% or so of the library.
# NOD2-RIPK2 inh: NOD2-RIPK2 protein interaction inhibition; inhibition, % at 4.98 µM; AID 624267; hit rate 0.38% among 360,000; O43353; CHO BLA complementation NOD2-RIPK2, CCF4 ratio; in the data active = inhibition above about 21%;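 also: 0% = vehicle only and 100% = reference blocker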
# TLR4-MyD88 BLA: TLR4-MyD88 interaction inhibition in cells. O00206+Q99836. HeLa CL3-4 TLR4/MyD88 BLA complementation, FRET ratio. inhibition, % at 8.4 µM. hit rate 0.18% among 200,000. AID 861; in the data active = inhibition above about 25%;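 also: 0% = vehicle and 100% = reference inhibitor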
# TLR9-MyD88 inh: inhibitors of human TLR9-MyD88 binding; Q9NR96+Q99836; hit rate 0.21% among 340,000; inhibition, % at 4.98 µM; CHO BLA complementation TLR9-MyD88, CCF4 FRET ratio; AID 504734;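 active = inhibition above the mean over all tested compounds plus 3 SD, cut at about 21% in these data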;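 also: 0% = DMSO only wells and 100% = clavulanate BLA inhibitor control wells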
# ABHD5 PLIN5 PPI: ABHD5-PLIN5 protein interaction inhibition; Q00G26+Q8WTS1; hit rate 0.78% among 360,000; inhibition, % at 4 µM; Split G. princeps luciferase complementation, luminescence, 4 h;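 active = inhibition above the mean inhibition across every tested compound plus 3 SD, cut at about 22% in these data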;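 also: 0% = DMSO only wells and the 100% control is not disclosed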
# PRMT1 inh: PRMT1 (human) inhibition, primary screen; Q99873; recombinant PRMT1, activity-based probe fluorescence polarization; inhibition, % at 2.79 µM; hit rate 1.3% among 370,000; AID 652257;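 active = inhibition above about 21% made by adding two undisclosed values, limit read from the data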
# Target sequence (Q99873 whole entry, looked up): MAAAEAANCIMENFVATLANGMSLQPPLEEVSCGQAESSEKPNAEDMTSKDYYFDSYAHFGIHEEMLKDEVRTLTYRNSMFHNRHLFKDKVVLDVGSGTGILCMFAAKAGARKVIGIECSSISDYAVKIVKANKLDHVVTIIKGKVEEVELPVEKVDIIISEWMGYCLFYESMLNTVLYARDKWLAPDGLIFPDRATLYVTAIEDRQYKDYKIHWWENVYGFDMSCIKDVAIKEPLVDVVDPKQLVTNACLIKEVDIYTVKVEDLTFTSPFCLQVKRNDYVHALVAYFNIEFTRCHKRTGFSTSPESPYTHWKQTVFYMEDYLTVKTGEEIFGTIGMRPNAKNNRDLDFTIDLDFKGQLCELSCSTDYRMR
# Exocytosis inh: lytic granule exocytosis inhibition. TALL-104 LAMP-1 surface exposure, flow cytometry; cells stimulated with thapsigargin and PMA. inhibition, % at 10 µM. hit rate 0.66% among 360,000. AID 651702;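 active = inhibition above about 55%, limit read from the data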
# Exocytosis CP01: lytic granule exocytosis inhibition. inhibition, % at 10 µM. TALL-104 cells, LAMP-1 externalization, flow cytometry; stimulated with PMA plus thapsigargin. shares compounds with Exocytosis inh. AID 651954. hit rate 11% among 1,500; in the data active = inhibition above about 60%;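 also: 0% = stimulated vehicle wells and 100% = unstimulated wells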
# Active calls of the source: *; nt = no result given.
SMILES,NOD2-RIPK2 inh,TLR4-MyD88 BLA,TLR9-MyD88 inh,ABHD5 PLIN5 PPI,PRMT1 inh,Exocytosis inh,Exocytosis CP01
CC(=O)N1CCSc2ccc(S(=O)(=O)NCCc3ccc(Cl)cc3)cc21,-6.0,nt,-14.0,-12.0,2.0,1.6,nt
CSc1nnc(C)c(/C=C/NOCc2cccc(F)c2)n1,1.9,-8.6,7.7,-5.7,-2.9,-2.5,nt
Cc1ccc2cc(CN(CCCN(C)C)C(=O)NCc3ccccc3)c(=O)[nH]c2c1C,-2.6,-16.2,2.1,8.8,-0.6,0.2,nt
O=C(CSc1nnc(-c2cnccn2)n1-c1ccccc1)Nc1ccc2cn[nH]c2c1,nt,nt,nt,nt,1.1,nt,nt
CCOC(=O)c1nnc(-c2ccc(C)cc2)nc1Sc1cccc(Cl)c1,-9.8,4.0,-7.2,1.9,-3.0,2.0,nt
CSCCC(C(=O)NCc1ccccc1)n1c(Cc2cc(F)cc(F)c2)nc2ccccc21 (stereo not given),-8.0,nt,nt,-4.2,-4.5,-8.0,nt
CC(C)Oc1ccc(CN2CCC2(C)C(=O)Nc2cnc3ccccc3c2)cc1 (stereo not given),19.0,nt,nt,2.7,-4.3,-2.0,nt
CCC(=O)Nc1cc2[nH]c(=O)cc(C)c2cc1C,-5.7,1.9,2.3,1.7,5.0,58.5*,-3.2
COc1ccc(CNC(=O)C2CCCN(S(=O)(=O)c3ccc(Br)s3)C2)cc1 (stereo not given),-5.3,nt,-3.5,-7.6,3.0,68.8*,-13.8
COc1ccccc1CCNC(=O)CSc1nc(-c2ccco2)cc(C(F)(F)F)n1,-13.1,6.0,-13.4,-8.5,1.7,15.4,nt
Cc1ccc(-n2c(SCC(=O)Nc3cccc4ccccc34)nnc2-c2cccs2)cc1,nt,nt,nt,nt,-2.6,nt,nt
Cc1ccc(C)c(N2CCN(C(=O)c3ccc(CS(=O)Cc4cccc(Cl)c4)o3)CC2)c1 (stereo not given),5.8,nt,3.5,4.5,-2.9,57.7*,-4.7
CC(C)C[C@H]1COc2cc(NCc3ccc(Cl)c(Cl)c3)ccc2S(=O)(=O)N1,nt,nt,nt,nt,-0.2,nt,nt
CCCCn1c(=O)[nH]c(=O)c2c1nc(-c1ccc(-c3ccccc3Br)o1)n2CCOC,-1.5,1.2,7.8,11.4,4.0,55.9*,58.7
C#Cc1cccc(C(=O)N2CCCC(Nc3cccc(F)c3)C2)c1 (stereo not given),6.5,nt,2.8,1.4,-2.2,1.5,nt
COc1ccc2nc3c(c(-c4ccccc4)c2c1)CCC3,-6.2,4.1,7.3,-0.3,3.5,66.5*,3.2
COC(=O)Cc1c(CSc2ccccc2)oc2ccc(O)c(CN(C)C)c12,1.3,nt,4.0,1.8,-2.9,58.3*,-2.0
c1ccc(CNCCC(Cc2ccccc2)c2ccco2)cc1 (stereo not given),-1.7,nt,-8.3,-2.6,8.8,71.5*,-9.7
COc1cc(NC(=O)c2cccc3c2C(=O)N(C2CCCCC2)C3)cc(OC)c1OC,-17.4,nt,-4.7,11.2,-4.4,93.5*,12.1
CCCn1nc2cc(C(=O)NCCCCc3ccccc3)ccc2c1OCC,-0.1,-7.6,-0.6,-3.4,-1.2,87.0*,-12.6
COc1ccc(OC)c(Nc2c3ccccc3nc3ccccc23)c1,-3.6,nt,-6.2,-11.2,-1.6,67.0*,-1.9
COc1ccc(OC)c(Nc2c3c(nc4ccccc24)CCC3)c1,9.1,nt,-3.2,-3.5,0.8,58.1*,-1.1
COc1ccc(C=CC(=O)c2ccc(OCc3ccccc3)c(OC)c2)cc1OC,-3.9,nt,4.6,10.9,5.6,-17.7,nt
COc1ccc(Br)cc1CNC(=O)C1CCN(S(=O)(=O)N2CCCCC2)CC1,-6.4,-7.9,-3.2,-5.6,-1.3,9.0,nt
O=C(N[C@@H](Cc1cccnc1)C(=O)N1CCC[C@H]1C(=O)NC1CCCC1)C1CCCC1,nt,nt,nt,nt,-2.1,nt,nt
SMILES,NOD2-RIPK2 inh,TLR4-MyD88 BLA,TLR9-MyD88 inh,ABHD5 PLIN5 PPI,PRMT1 inh,Exocytosis inh,Exocytosis CP01
Cn1c(NCC(O)c2ccccc2)nc2c1c(=O)n(Cc1ccc(Cl)c(Cl)c1)c(=O)n2C (stereo not given),3.9,4.4,-4.1,-1.2,0.6,92.2*,14.3
Cc1cc(F)ccc1S(=O)(=O)Nc1ccccc1C(=O)Nc1ccccc1-c1nc2ccccc2[nH]1,-1.1,-3.6,-2.9,-16.0,nt,90.2*,94.2*
Cc1ccc(-c2cc(C(=O)Nc3ccccn3)c3ccccc3n2)o1,0.1,6.5,0.3,6.2,18.8,87.9*,-9.4
COc1ccc(Br)cc1CNC(=O)C1CCCN(S(=O)(=O)N2CC(C)CC(C)C2)C1 (stereo not given),-3.8,nt,1.9,0.6,-0.8,69.9*,-4.7
COCCN1CCCC(CNCc2cn(C)nc2-c2ccc(Oc3ccccc3)cc2)C1 (stereo not given),1.9,0.2,-4.6,11.1,-2.2,53.7,nt
O=C(CN1CCN(c2ccc(F)cc2)CC1)NCC1CCCO1 (stereo not given),-3.3,7.5,-4.0,1.3,2.1,-4.6,nt
CCOC(=O)N1CCN(C(=O)C[C@@H]2C(=O)N(Cc3ccc(OC)cc3)C3=CCN(C(=O)OC(C)(C)C)C[C@]32C(=O)OCC)CC1,nt,nt,nt,nt,3.3,nt,nt
CC(C)[C@@H](C)/C=C/[C@@H](C)[C@H]1CC[C@@H]2[C@]1(C)CCC1[C@]23C=C[C@]2(C[C@@H](O)CC[C@]12C)N(c1ccc(Br)cn1)O3 (stereo not given in full),nt,nt,nt,nt,5.4,nt,nt
